The labels stand for the following.
B1: CCGC (dsDNA)
DNA 1: GCTATCTAGTGCTCAGTACGCACTGCCGCAGGAAACTTCTGGCAGGACCAGGTCATGAGATCGGAAGAGCACACGTCTGAACTCCAGTCA
DNA 2: TGACTGGAGTTCAGACGTGTGCTCTTCCGATCTCATGACCTGGTCCTGCCAGAAGTTTCCTGCGGCAGTGCGTACTGAGCACTAGATAGC
RNA: AAUUUCUACUCUUGUAGAUAGGAAACUUCUGGCAGGACC
B2: CGGT (dsDNA)
DNA 1: GCTATCTAGTGCTCAGTACGCACTGCGGTAGGAAACTTCTGGCAGGACCAGGTCATGAGATCGGAAGAGCACACGTCTGAACTCCAGTCA
DNA 2: TGACTGGAGTTCAGACGTGTGCTCTTCCGATCTCATGACCTGGTCCTGCCAGAAGTTTCCTACCGCAGTGCGTACTGAGCACTAGATAGC
RNA: AAUUUCUACUCUUGUAGAUAGGAAACUUCUGGCAGGACC
B3: CGCT (dsDNA)
DNA 1: GCTATCTAGTGCTCAGTACGCACTGCGCTAGGAAACTTCTGGCAGGACCAGGTCATGAGATCGGAAGAGCACACGTCTGAACTCCAGTCA
DNA 2: TGACTGGAGTTCAGACGTGTGCTCTTCCGATCTCATGACCTGGTCCTGCCAGAAGTTTCCTAGCGCAGTGCGTACTGAGCACTAGATAGC
RNA: AAUUUCUACUCUUGUAGAUAGGAAACUUCUGGCAGGACC
B4: CTGG (dsDNA)
DNA 1: GCTATCTAGTGCTCAGTACGCACTGCTGGAGGAAACTTCTGGCAGGACCAGGTCATGAGATCGGAAGAGCACACGTCTGAACTCCAGTCA
DNA 2: TGACTGGAGTTCAGACGTGTGCTCTTCCGATCTCATGACCTGGTCCTGCCAGAAGTTTCCTCCAGCAGTGCGTACTGAGCACTAGATAGC
RNA: AAUUUCUACUCUUGUAGAUAGGAAACUUCUGGCAGGACC
B5: CGAT (dsDNA)
DNA 1: GCTATCTAGTGCTCAGTACGCACTGCGATAGGAAACTTCTGGCAGGACCAGGTCATGAGATCGGAAGAGCACACGTCTGAACTCCAGTCA
DNA 2: TGACTGGAGTTCAGACGTGTGCTCTTCCGATCTCATGACCTGGTCCTGCCAGAAGTTTCCTATCGCAGTGCGTACTGAGCACTAGATAGC
RNA: AAUUUCUACUCUUGUAGAUAGGAAACUUCUGGCAGGACC
B6: CGAA (dsDNA)
DNA 1: GCTATCTAGTGCTCAGTACGCACTGCGAAAGGAAACTTCTGGCAGGACCAGGTCATGAGATCGGAAGAGCACACGTCTGAACTCCAGTCA
DNA 2: TGACTGGAGTTCAGACGTGTGCTCTTCCGATCTCATGACCTGGTCCTGCCAGAAGTTTCCTTTCGCAGTGCGTACTGAGCACTAGATAGC
RNA: AAUUUCUACUCUUGUAGAUAGGAAACUUCUGGCAGGACC
B7: CGAC (dsDNA)
DNA 1: GCTATCTAGTGCTCAGTACGCACTGCGACAGGAAACTTCTGGCAGGACCAGGTCATGAGATCGGAAGAGCACACGTCTGAACTCCAGTCA
DNA 2: TGACTGGAGTTCAGACGTGTGCTCTTCCGATCTCATGACCTGGTCCTGCCAGAAGTTTCCTGTCGCAGTGCGTACTGAGCACTAGATAGC
RNA: AAUUUCUACUCUUGUAGAUAGGAAACUUCUGGCAGGACC
B8: CCGT (dsDNA)
DNA 1: GCTATCTAGTGCTCAGTACGCACTGCCGTAGGAAACTTCTGGCAGGACCAGGTCATGAGATCGGAAGAGCACACGTCTGAACTCCAGTCA
DNA 2: TGACTGGAGTTCAGACGTGTGCTCTTCCGATCTCATGACCTGGTCCTGCCAGAAGTTTCCTACGGCAGTGCGTACTGAGCACTAGATAGC
RNA: AAUUUCUACUCUUGUAGAUAGGAAACUUCUGGCAGGACC
B9: CGCC (dsDNA)
DNA 1: GCTATCTAGTGCTCAGTACGCACTGCGCCAGGAAACTTCTGGCAGGACCAGGTCATGAGATCGGAAGAGCACACGTCTGAACTCCAGTCA
DNA 2: TGACTGGAGTTCAGACGTGTGCTCTTCCGATCTCATGACCTGGTCCTGCCAGAAGTTTCCTGGCGCAGTGCGTACTGAGCACTAGATAGC
RNA: AAUUUCUACUCUUGUAGAUAGGAAACUUCUGGCAGGACC
B10: CTCG (dsDNA)
DNA 1: GCTATCTAGTGCTCAGTACGCACTGCTCGAGGAAACTTCTGGCAGGACCAGGTCATGAGATCGGAAGAGCACACGTCTGAACTCCAGTCA
DNA 2: TGACTGGAGTTCAGACGTGTGCTCTTCCGATCTCATGACCTGGTCCTGCCAGAAGTTTCCTCGAGCAGTGCGTACTGAGCACTAGATAGC
RNA: AAUUUCUACUCUUGUAGAUAGGAAACUUCUGGCAGGACC
B11: CTGC (dsDNA)
DNA 1: GCTATCTAGTGCTCAGTACGCACTGCTGCAGGAAACTTCTGGCAGGACCAGGTCATGAGATCGGAAGAGCACACGTCTGAACTCCAGTCA
DNA 2: TGACTGGAGTTCAGACGTGTGCTCTTCCGATCTCATGACCTGGTCCTGCCAGAAGTTTCCTGCAGCAGTGCGTACTGAGCACTAGATAGC
RNA: AAUUUCUACUCUUGUAGAUAGGAAACUUCUGGCAGGACC
B12: CGAG (dsDNA)
DNA 1: GCTATCTAGTGCTCAGTACGCACTGCGAGAGGAAACTTCTGGCAGGACCAGGTCATGAGATCGGAAGAGCACACGTCTGAACTCCAGTCA
DNA 2: TGACTGGAGTTCAGACGTGTGCTCTTCCGATCTCATGACCTGGTCCTGCCAGAAGTTTCCTCTCGCAGTGCGTACTGAGCACTAGATAGC
RNA: AAUUUCUACUCUUGUAGAUAGGAAACUUCUGGCAGGACC
B13: CGCA (dsDNA)
DNA 1: GCTATCTAGTGCTCAGTACGCACTGCGCAAGGAAACTTCTGGCAGGACCAGGTCATGAGATCGGAAGAGCACACGTCTGAACTCCAGTCA
DNA 2: TGACTGGAGTTCAGACGTGTGCTCTTCCGATCTCATGACCTGGTCCTGCCAGAAGTTTCCTTGCGCAGTGCGTACTGAGCACTAGATAGC
RNA: AAUUUCUACUCUUGUAGAUAGGAAACUUCUGGCAGGACC
B14: CGGA (dsDNA)
DNA 1: GCTATCTAGTGCTCAGTACGCACTGCGGAAGGAAACTTCTGGCAGGACCAGGTCATGAGATCGGAAGAGCACACGTCTGAACTCCAGTCA
DNA 2: TGACTGGAGTTCAGACGTGTGCTCTTCCGATCTCATGACCTGGTCCTGCCAGAAGTTTCCTTCCGCAGTGCGTACTGAGCACTAGATAGC
RNA: AAUUUCUACUCUUGUAGAUAGGAAACUUCUGGCAGGACC
B15: CGGC (dsDNA)
DNA 1: GCTATCTAGTGCTCAGTACGCACTGCGGCAGGAAACTTCTGGCAGGACCAGGTCATGAGATCGGAAGAGCACACGTCTGAACTCCAGTCA
DNA 2: TGACTGGAGTTCAGACGTGTGCTCTTCCGATCTCATGACCTGGTCCTGCCAGAAGTTTCCTGCCGCAGTGCGTACTGAGCACTAGATAGC
RNA: AAUUUCUACUCUUGUAGAUAGGAAACUUCUGGCAGGACC
B16: CTAC (dsDNA)
DNA 1: GCTATCTAGTGCTCAGTACGCACTGCTACAGGAAACTTCTGGCAGGACCAGGTCATGAGATCGGAAGAGCACACGTCTGAACTCCAGTCA
DNA 2: TGACTGGAGTTCAGACGTGTGCTCTTCCGATCTCATGACCTGGTCCTGCCAGAAGTTTCCTGTAGCAGTGCGTACTGAGCACTAGATAGC
RNA: AAUUUCUACUCUUGUAGAUAGGAAACUUCUGGCAGGACC
B17: CGCG (dsDNA)
DNA 1: GCTATCTAGTGCTCAGTACGCACTGCGCGAGGAAACTTCTGGCAGGACCAGGTCATGAGATCGGAAGAGCACACGTCTGAACTCCAGTCA
DNA 2: TGACTGGAGTTCAGACGTGTGCTCTTCCGATCTCATGACCTGGTCCTGCCAGAAGTTTCCTCGCGCAGTGCGTACTGAGCACTAGATAGC
RNA: AAUUUCUACUCUUGUAGAUAGGAAACUUCUGGCAGGACC
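Further: relative affinity from the bound to unbound sequence frequency ratio in Spec-seq.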

The target in one test is dAsCas12a S542R (Acidaminococcus sp., UniProt U2UMQ6 1-1307, S542R;D908A;E993A;D1235A). Nature of the test: Spec-seq (native PAGE EMSA with sequencing of bound and unbound); 25 mM Tris-HCl pH 7.4, 150 mM KCl, 5 mM MgCl2, 10% glycerol, 1 mM DTT, 40 ng/uL salmon sperm DNA; 400 nM Cas12a, 480 nM crRNA, 50 nM library, 37 C 1 h; native PAGE at room temperature; high values mean tight binding. The settings on record: protein: recombinant. A general note: Mobility shift assays separate free from complexed probe on a gel.
Consider B1, for which the binding signal is -8.39 lnKA.
Take B2: the binding signal is -8.62 lnKA.
For B3, the binding signal was -8.52 lnKA.
For B4, the binding signal was -8.46 lnKA.
As to B5, the binding signal is -8.8 lnKA.
As to B6, the binding signal was -8.66 lnKA.
As to B7, the binding signal is -8.8 lnKA.
Consider B8, for which the binding signal is -8.47 lnKA.
Regarding B9, the binding signal is -8.54 lnKA.
Still for that read-out and setting: in the case of B10 it was -6.92 lnKA; in that of B11, -8.71 lnKA; in that of B12, -8.83 lnKA.
Consider B13, for which the binding signal is -8.48 lnKA.
Regarding B14, the binding signal is -8.76 lnKA.
With B15, the binding signal was -8.51 lnKA.
As to B16, the binding signal was -8.27 lnKA.
As for B17, the binding signal was -8.29 lnKA.

Another test concerns the target d-enCas12a (Acidaminococcus sp., UniProt U2UMQ6 1-1307, E174R;S542R;K548R;D908A;E993A;D1235A). The test is described as above. The following applies: protein: recombinant.
For the molecule B1, the binding signal was -5.85 lnKA.
With B2, the binding signal is -5.84 lnKA.
Turning to B3, the binding signal is -4.5 lnKA.
As for B4, the binding signal was -5.9 lnKA.
In the case of B5, the binding signal was -5.8 lnKA.
On to B6, for which the binding signal is -5.81 lnKA.
Take B7: the binding signal is -5.58 lnKA.
Turning to B8, the binding signal was -5.88 lnKA.
Regarding B9, the binding signal is -1.48 lnKA.
Turning to B10, the binding signal was -3.29 lnKA.
On to B11, for which the binding signal was -5.32 lnKA.
Same read-out and setting: in the case of B12 it was -5.83 lnKA; in that of B13, -2.19 lnKA.
Take B14: the binding signal was -5.73 lnKA.
Regarding B15, the binding signal is -5.63 lnKA.
B16: the binding signal is -4.66 lnKA.
In the case of B17, the binding signal is -3.31 lnKA.

The next test has as its target d-enCas12a-Ultra (Acidaminococcus sp., UniProt U2UMQ6 1-1307, E174R;S542R;K548R;M537R;F870L;D908A;E993A;D1235A). The test is described as above. The settings on record: protein: recombinant.
For the molecule B1, the binding signal is -3.33 lnKA.
On the same count and under the same terms, in the case of B2 it was -3.41 lnKA; in that of B3, -1.29 lnKA.
As to B4, the binding signal is -3.29 lnKA.
Same read-out and setting: in the case of B5 it was -3.4 lnKA; in that of B6, -3.32 lnKA; in that of B7, -2.94 lnKA.
For B8, the binding signal is -3.38 lnKA.
In the case of B9, the binding signal was -0.384 lnKA.
On the same count and under the same terms, in the case of B10 it was -0.685 lnKA; in that of B11, -2.48 lnKA; in that of B12, -3.31 lnKA.
As for B13, the binding signal is -0.537 lnKA.
For the molecule B14, the binding signal is -3.26 lnKA.
For B15, the binding signal was -3.15 lnKA.
In the case of B16, the binding signal is -1.69 lnKA.
Consider B17, for which the binding signal was -0.79 lnKA.

These data come from paper PMC8222333, “AsCas12a ultra nuclease facilitates the rapid generation of therapeutic cell medicines”.
